From PubChem
TDP1 inh = inhibitors of human tyrosyl-DNA phosphodiesterase TDP1. Potency, µM (highest dose often 130 µM), hits mostly inhibitors. Q9NUW8. 0.28% of 350,000 active. recombinant TDP1, AlphaScreen DNA substrate cleavage; note: nearly all actives have a fitted effect of over 40% in size
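Steps: enzyme plus compound, 15 min RT; add biotin/phosphotyrosine-FITC oligonucleotide (15 nM final), react 5 min; add donor/acceptor beads (10 ug/ml final), 10 min; read AlphaScreen. Tdp1 at 1 nM final.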
FEN1 inh-1 = human FEN1 inhibition; P39748; Recombinant FEN1 flap cleavage, fluorescence, 15 min; Potency, µM (doses to about 114 µM), hits mostly inhibitors; 0.35% of 390,000 active; AID 588795; note: nearly all actives have a fitted effect of over 65% in size
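With each library titrated from low to high concentration, compounds met 10 nM FEN1 for 15 min at room temperature before 50 nM substrate was added; readings at 0 and 15 min fed four-parameter Hill curve fits.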
Tb PGK inh = inhibitors of T. brucei phosphoglycerate kinase | P07378 | PGK/GAPDH coupled, Kinase-Glo luminescence, 60 min | Potency, µM (top dose mostly 57.5 µM), usual class: inhibitors | 0.043% of 380,000 active | AID 602233; note: nearly all actives have a fitted effect of over 60% in size
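Recombinant glycosomal PGK reaction used 1,3-bisphosphoglycerate generated in-well by GAPDH (100nM final) in 100mM TEA pH 7.6, 5mM MgCl2, 0.01% Tween-20. After 60 minutes at room temperature, ATP was read by Kinase-Glo Plus luminescence end-point.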
PI4K2A inh = PI4K2A (human) kinase inhibition | Q9BTU6 | purified PI4K2A, ADP-Glo luminescence, 1 h; stronger effect = lower value | activity change, negative = inhibition, % at 76.9 µM | 0.13% of 420,000 active | AID 1346378; in the data active = activity change below about -50%; inconclusive = mostly about -30% to -49%
Target sequence (Q9BTU6 whole entry, looked up): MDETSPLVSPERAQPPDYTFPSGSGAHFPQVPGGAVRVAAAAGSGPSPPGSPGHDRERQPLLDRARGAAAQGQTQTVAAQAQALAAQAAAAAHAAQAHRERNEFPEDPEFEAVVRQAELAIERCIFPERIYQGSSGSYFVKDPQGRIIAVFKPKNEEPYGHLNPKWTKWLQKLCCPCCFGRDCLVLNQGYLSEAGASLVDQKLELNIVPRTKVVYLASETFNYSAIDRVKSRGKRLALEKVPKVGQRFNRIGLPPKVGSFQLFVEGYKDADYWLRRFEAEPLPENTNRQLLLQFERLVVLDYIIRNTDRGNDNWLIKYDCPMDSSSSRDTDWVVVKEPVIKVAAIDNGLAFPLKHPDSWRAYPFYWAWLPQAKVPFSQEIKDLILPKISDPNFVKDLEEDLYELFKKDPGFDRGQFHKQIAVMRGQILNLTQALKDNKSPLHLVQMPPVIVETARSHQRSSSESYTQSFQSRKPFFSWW
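In this quantitative HTS, ADP production by PI4K2A was quantified luminescently after 1 h at ambient temperature; 100 microM adenosine served as plate-quality control.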
Tb PFK inh = T. brucei PFK enzyme inhibition; T. brucei PFK, ADP-Glo luminescence; Potency, µM (doses to about 57.5 µM), hits mostly inhibitors; 0.17% of 330,000 active; note: nearly all actives have a fitted effect of over 60% in size
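PFK 1.25 nM, F6P 0.5 mM, ATP 0.1 mM, 0.1 M TEA pH 8.0, 5 mM MgCl2, 0.01% Tween20, 0.1% BSA; 45 min RT. ADP-Glo readout. qHTS titration up to 57 uM; curves fitted, compounds curve-classed.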
APEX1 inh = blocks human APE1 abasic DNA cleavage. Potency, µM (series often up to 65.8 µM), hits mostly inhibitors. 0.35% of 350,000 active. AID 2517. recombinant APE1, TAMRA/BHQ-2 abasic DNA cleavage fluorescence; note: nearly all actives have a fitted effect of over 55% in size
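Enzyme (0.75 nM final) and test compound are incubated 15 min at room temperature before adding 50 nM quenched THF abasic-site duplex. Cleavage dequenches TAMRA, followed at 525/598 nm over three reads one minute apart.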
FEN1 inh-2 = FEN1 inhibition, cherry-pick retest; 79% of 880 active; Potency, µM, most hits filed as inhibitors; FEN1 flap cleavage, TAMRA/BHQ2 fluorogenic DNA substrate; shares compounds with FEN1 inh-1; note: nearly all actives have a fitted effect of over 60% in size
A number is an active result; – = inactive; ? = inconclusive; · = no result given; [ ] = dose if it differs, or a comment. Shown are actives, neighbours in structure and some others; about 0.8% of the full set was active somewhere. Unless noted, calls come from the whole dose curve; as a rule, active = well fitted curve in the direction sought with a large enough effect; inconclusive = small, poorly fitted or top-dose-only effect, or another doubt; inactive = no such curve, though single readings can be large; an effect the other way counts as inactive or inconclusive.

SMILES | TDP1 inh | FEN1 inh-1 | Tb PGK inh | PI4K2A inh | Tb PFK inh | APEX1 inh | FEN1 inh-2
COc1ccc(COCC(O)CN2CCC(CN3C(=O)c4cccc5cccc(c45)C3=O)CC2)cc1OC (configuration not stated) | – | ? | – | – | – | – | ?
O=C1c2ccccc2C(=O)c2c(O)ccc(O)c21 | – | · | · | · | · | – | ·
COc1cc(/C=C2\SC(=S)N(NC(=O)c3ccncc3)C2=O)ccc1O | – | ? | – | – | – | ? | 75.7
N#C[C@H]1C[C@H]2C[C@@H]2N1C(=O)[C@@H](N)C12CC3CC(CC(O)(C3)C1)C2 | · | · | · | – | · | · | ·
O=C(NN1C(=O)/C(=C/C=C/c2ccco2)SC1=S)c1ccccc1O | · | 11.2µM | ? | – | – | 2µM | 26.9
O=C(Cc1ccccc1)NC(c1ccco1)c1cc(Cl)c2cccnc2c1O (configuration not stated) | · | · | · | · | · | · | 30
Cc1cc(O)c2c(c1O)C(=O)c1c(O)cc(C)c(O)c1C2=O | – | · | · | · | · | ? | ·
COc1ccc(N)c2c1C(=O)c1ccccc1C2=O | – | ? | – | – | – | ? | 75.7
O=C1c2cccc3cccc(c23)C(=O)N1CC1CCN(CC(O)COc2ccc3ccccc3c2)CC1 (configuration not stated) | – | – | – | – | – | – | ·
COc1ccc2cc([C@H](C)CO)ccc2c1 | · | · | · | · | · | – | ·
COc1ccc2sc(/C=C/c3ccccc3O)[n+](C)c2c1 | – | 39.8µM | – | – | – | – | 84.9
COc1ccc(C2c3ccccc3Oc3ncn(CCN4CCOCC4)c(=N)c32)cc1OC (configuration not stated) | – | · | · | · | · | · | ·
O=[N+]([O-])c1ccc2c(c1)C=C/C2=C\c1ccc(C=S)cc1 | · | – | · | · | · | · | ·
COc1ccc(Nc2nc(N3CCCC3)c3ccccc3n2)cc1 | – | ? | – | – | – | – | 33.8
Cc1cc(NC(=O)CSc2cn(CCNC(=O)c3ccccc3)c3ccccc23)no1 | – | 32µM | 7.1µM | – | – | – | 67
O=C1C=C(O)c2c(O)cc(O)c(O)c2C1=O | · | 3.5µM | ? | ? | · | · | 21
N[C@@H](CCC(=O)N[C@@H](CSN=O)C(=O)NCC(=O)O)C(=O)O | · | – | – | – | ? | – | ·
Cc1ccc(NS(=O)(=O)c2ccc3[nH]c(=O)[nH]c3c2)cc1C | – | · | · | · | · | · | ·
CCCCCCN(C(=O)CCCCCN1C(=O)NC(c2ccccc2)C(C(=O)OCc2ccccc2)=C1C)C(C(=O)NCCCC)c1ccc(OCC(=O)OC)c(C(=O)OC)c1 (configuration not stated) | – | · | · | · | – | – | ·
COc1cc(OC)c(C#N)c(S(=O)(=O)Cc2ccccc2)c1 | – | – | – | – | – | – | ·
O=C1CCc2cc(S(=O)(=O)Nc3ccc(Cl)cc3)ccc2N1 | – | · | · | · | · | · | ·
Cc1nc(-c2ccc(C(=O)Nc3cccc(F)c3)cc2)cs1 | · | – | – | ? | – | – | ·
Cc1ccc(C)c(OCC(=O)Nc2nonc2NC(=O)COc2cc(C)ccc2C)c1 | – | – | – | – | · | – | ·
O=C(O)c1ccc(-n2cccc2/C=N\NC(=O)c2cc3cc(Br)ccc3o2)cc1 | 1.1µM | ? | ? | – | – | 3.5µM | ?
NC1CCN(c2c(F)cc3c(=O)c(C(=O)O)cn(C4CC4)c3c2Cl)C1 (configuration not stated) | – | 32µM | – | – | – | – | ?
SMILES | TDP1 inh | FEN1 inh-1 | Tb PGK inh | PI4K2A inh | Tb PFK inh | APEX1 inh | FEN1 inh-2
COc1ccccc1C(=O)NN1C(=O)/C(=C/c2cccn2C)SC1=S | · | · | · | · | – | – | ·
CCCCCCCCCCCCCCCCCCN(C)C | · | · | · | – | · | · | ·
Cc1ccc2oc(=O)c(/C=C(\O)C(C)(C)C)nc2c1 | – | 50µM | – | – | – | – | 34
O=C(c1cnn2c1NC(=C1CC1)C=C2C(F)F)N(C1CCCCC1)C1CCCCC1 | · | · | · | · | · | – | ·
Cn1c2cc(S(C)=O)sc2c2cnn(Cc3ccccc3F)c(=O)c21 (configuration not stated) | – | · | · | · | · | · | ·
CCc1ccc(C(=O)COC(=O)c2cccnc2Cl)cc1 | – | – | – | – | – | – | ·
O=C(C1CCCCC1)N1CC(=O)N2CCCc3ccccc3C2C1 (configuration not stated) | · | · | · | – | · | · | ·
COCCSc1nnc(NC(=O)C2CC(=O)N(C3CCCC3)C2)s1 (configuration not stated) | – | – | – | – | – | –[12.4 µM] | ·
O=C(C[n+]1cccc(Br)c1)c1ccc(I)cc1 | · | – | · | · | · | · | ·
Cc1ccc(-c2cc(C(=O)Nc3ccc(S(=O)(=O)Nc4ncccn4)cc3)[nH]n2)c(O)c1C | – | ? | – | – | – | – | ?
CN1CCN(c2ccc(Nc3c4ccccc4nc4ccccc34)cc2)CC1 | – | · | · | · | · | 22.4µM | 19
Cc1cc(N2C(=O)c3ccccc3C2=O)n[nH]1 | – | · | · | · | · | · | ·
Cc1ccc(C)n1-c1cccc(C(=O)O)c1 | ? | · | · | · | 11µM | 1.8µM | 21
O=C1CCc2cc(S(=O)(=O)Nc3ccncc3)ccc2N1 | – | · | · | · | · | · | ·
O=C(O)c1ccc(NS(=O)(=O)c2ccc3c(c2)C2C=CCC2C(c2ccccc2F)N3)cc1 (configuration not stated) | · | 40µM | – | – | ? | ? | 30
COc1ccc(-n2cnc3c(c2=N)C(c2cccc(OC)c2)c2c(ccc4ccccc24)O3)cc1 (configuration not stated) | – | · | · | · | · | · | ·
O=C(O)c1cccc(-n2cccc2/C=C2/NC(=O)N(c3ccc(Cl)cc3)C2=O)c1 | 0.0398µM | 20µM | 3.16µM | ? | ? | 2µM | 21.3
N#C/C(=C\c1ccc(N2CCOCC2)o1)c1nc2ccccc2[nH]1 | – | ? | – | – | – | ? | ·
Cn1c(N)c(C(=O)COC(=O)c2ccc([N+](=O)[O-])o2)c(=O)n(C)c1=O | – | ? | – | – | – | – | 8.49
NS(=O)(=O)c1ccc(NCCCn2ccnc2)c([N+](=O)[O-])c1 | – | – | – | – | – | – | ·
COc1cccc(NS(=O)(=O)c2cc3c(cc2C)N(C(C)=O)CCO3)c1 | · | – | – | – | – | – | ·
COc1cc(/C=C2\SC(=S)N(NC(=O)c3ccc(O)c(OC)c3)C2=O)ccc1O | · | ? | – | – | – | – | 42.6
CCCCCC(O)C=CC1C(O)CC(O)C1CC=CCCCC(=O)O (configuration not stated) | · | · | – | – | · | · | ·
